Structures are written as SMILES. Screen size: about 48,000 compounds; about 13,000 (27%) showed an effect of 50% or more. The list shows a part of the results.

The experiment concerns Wolbachia pipientis. Put plainly: Anti-Wolbachia Cell-Based Screen. The format is functional. Details: scale not given: in the data most compounds retested in dose-response had high values. Conditions: 5 µM.
In the case of `CS(=O)(=O)N1CCc2nc(NC(=O)Nc3c(F)cccc3F)sc2C1`, the “Percent Effect” value is reported as -13.59%.

As to `CC(NC(=O)CCn1cccn1)c1ccc2c(c1)OCCO2` (stereo not drawn), the “Percent Effect” value came out at 98%.

As for `CN(C)Cc1cnc2n1CCN(Cc1ccsc1)CC2.O=C(O)C(F)(F)F.O=C(O)C(F)(F)F`, the “Percent Effect” value came out at -11.04%.

`CC(C)NC(=O)C1CCc2nnc(CNC(=O)c3cccnc3)n21` (stereo not drawn): the “Percent Effect” value amounted to 109.4%.

Take `COC(=O)C(C)(C)NC(=O)c1cc(COc2ccccc2OC)[nH]n1`: the “Percent Effect” value was -6.385%.

For the compound `Cc1ccc(CN2C[C@H]3C[C@H](C(=O)NCC4CC4)N(C)[C@H]3C2)o1`, the “Percent Effect” value was found to be 105.7%.

Take `COc1ccc(F)cc1NC(=O)NCC1(CN2CCOCC2)CC1`: the “Percent Effect” value was 21.38%.

Turning to `Cn1cnnc1C1CCCN(C(=O)NCCNc2ccccn2)C1` (stereo not drawn), the “Percent Effect” value is 14.43%.

`CN1CCCCC1Cc1nc2c(cc1C(N)=O)CCC2` (stereo not drawn): the “Percent Effect” value was determined as -3.187%.

With `NC(=O)CS(=O)(=O)Cc1ccc(F)cc1`, the “Percent Effect” value was 3.461%.

As to `COCCN(CCOC)c1nc2c(s1)c(C)nn2C`, the “Percent Effect” value is on record as 0.9407%.

In the case of `Cc1csc2c(C3CCCN(C(=O)CCn4ccnc4)C3)nc(C)n12` (stereo not drawn), the “Percent Effect” value amounted to 85.68%.

Take `CC1(C)CC(N(Cc2ccccc2)Cc2c[nH]cn2)CC(C)(C)N1.O=C(O)CC(O)(CC(=O)O)C(=O)O`: the “Percent Effect” value is reported as 113.6%.

As for `CN(CCO)Cc1nnc(C2CCN(CC(C)(C)C)CC2)n1C`, the “Percent Effect” value was 3.482%.

As to `COc1cccc(-n2cc(CN(C)C(=O)c3cnc(O)cn3)cn2)c1`, the “Percent Effect” value was -3.404%.

Consider `COc1cccc2c1N(Cc1nc3c(cnn3C)c(=O)[nH]1)CCC2`, for which the “Percent Effect” value was -0.8657%.

On to `Fc1cccc(NCc2ncc[nH]2)c1`, for which the “Percent Effect” value came out at -11.31%.

As to `CNC(=O)CN1C(=O)CCC12CCCN(Cc1ccccc1F)C2` (stereo not drawn), the “Percent Effect” value is reported as -35.38%.

`CS(=O)(=O)NCC1CCCN(C(=O)COCc2ccccc2)C1` (stereo not drawn): the “Percent Effect” value is reported as -4.256%.

Regarding `COCC(=O)N1Cc2nccn2CC(Cn2ncccc2=O)C1` (stereo not drawn), the “Percent Effect” value is given as 110.2%.

Take `CNCC(=O)N1CCC(c2cccc(Oc3ccccc3)n2)CC1`: the “Percent Effect” value was 178.2%.

On to `O=C(NCc1nc(NC2CCCC2)c2cc(Cl)ccc2n1)c1cncs1`, for which the “Percent Effect” value is -2.993%.

For `Cc1cnccc1CN1C[C@@H](O)[C@H](Oc2cccc(F)c2)C1`, the “Percent Effect” value turned out to be -1.659%.

On to `C=C(C)COc1cccc(CNCCc2c[nH]cn2)c1`, for which the “Percent Effect” value is recorded as -1.571%.

Turning to `O=C(NCC1CCOC1)N1CCN(c2ncccn2)CC1` (stereo not drawn), the “Percent Effect” value worked out at 14.21%.

Turning to `NC(=O)c1cc(C2CCCN(Cc3ccc4c(c3)OCCO4)C2)n[nH]1` (stereo not drawn), the “Percent Effect” value amounted to 95.83%.

Take `O=C(COCc1ccccc1)N1CCN(c2ccc(Cl)cn2)CC1`: the “Percent Effect” value is 1.398%.

Consider `Cc1cc(CN(C)C(=O)C2CCCN(C(=O)c3cccs3)C2)no1` (stereo not drawn), for which the “Percent Effect” value was -2.385%.

The record behind these values is ChEMBL document CHEMBL3988442, “University of Dundee, Small-Polar-MMV Screening Library” (2021).
